# Data published in PubChem BioAssay (Tox21).
# Values joined by “and” are separate entries in the source; they are usually repeats but may differ in a detail not shown here. Equal values may be shown once. Unmarked numbers belong to inactive results. Records with an inconclusive call do not appear. A call without a number means that no potency is given here. Active and inactive are the calls of the source. Unless noted, calls follow the shape of the dose curve; as a rule, active = well fitted curve in the direction sought with a large enough effect in the repeat runs; inconclusive = weak or mixed curves; inactive = no such curve, though single readings can be large; an effect the other way counts as inactive or inconclusive.
# Experiments:
# [1] = qHTS assay for small molecules that induce genotoxicity in human embryonic kidney cells expressing luciferase-tagged ATAD5 (AID 651632); details: HEK293T ATAD5-luciferase induction, 16 h; series mostly up to 83.3 µM; also: nearly all actives have a fitted effect of over 15% in size; also: potency is read from the fitted curve at half-maximal effect
# Summary of the method: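 Increased luciferase signal from ATAD5-tagged reporter cells indicates DNA-damage-driven ATAD5 induction. HEK293T cells are treated for 16 hr at 37C before detection with Amplite.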
# [2] = qHTS assay for small molecule agonists of the p53 signaling pathway - cell viability (AID 651633; calls by dose curve; also: nearly all actives have a fitted effect of over 30% in size; also: potency is read from the fitted curve at half-maximal effect); details: p53RE-bla HCT-116 viability, ATP luminescence, 16 h; series mostly up to 83.3 µM
# Summary of the method: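 Viability counter-read: CellTiter-Glo luminescence (30 min, room temperature) in the same p53RE-bla plates. These plates had been exposed to compounds for 16 h at 37 C.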
# [3] = qHTS assay for small molecules that induce genotoxicity in human embryonic kidney cells expressing luciferase-tagged ATAD5 - cell viability (AID 651634; calls by dose curve; also: nearly all actives have a fitted effect of over 25% in size); details: HEK293T ATAD5-luc cells viability, CellTiter-Fluor, 15.5 h; series mostly up to 83.3 µM
# Summary of the method: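 Cytotoxicity counterscreen in HEK293T cells bearing an ATAD5-luciferase reporter: live-cell protease activity measured by CellTiter-Fluor fluorescence after 15.5 hr compound exposure.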
# [4] = qHTS assay for small molecule disruptors of the mitochondrial membrane potential - cell viability (AID 720634; calls by dose curve; also: nearly all actives have a fitted effect of over 20% in size; also: potency is read from the fitted curve at half-maximal effect); details: HepG2 viability, ATP luminescence (CellTiter-Glo), 1 h; series mostly up to 83.2 µM
# Summary of the method: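 After overnight attachment at 37 C, HepG2 cells received compound or DMSO vehicle for 1 hr. Viability is then taken from ATP-driven luminescence following a 30 min room-temperature CellTiter-Glo step.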
# [5] = qHTS assay for small molecule disruptors of the mitochondrial membrane potential (AID 720635); details: HepG2 mitochondrial membrane potential, Mito-MPS dye ratio; series mostly up to 83.2 µM; also: potency is read from the fitted curve at half-maximal effect
# Summary of the method: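 Mitochondrial membrane potential tracked with Mito-MPS dye, red aggregates (ex 540/em 590 nm) against green monomers (ex 490/em 535 nm). Compound treatment 1 hr at 37C, dye 30 min in HepG2.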
# [6] = qHTS assay to test for compound auto fluorescence at 590 nm (red) in HepG2 cells (AID 720674); details: HepG2 autofluorescence, red 540/590 nm, 1 h; series mostly up to 91.3 µM
# Summary of the method: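 Red autofluorescence (Ex/Em 540/590 nm, Rose Bengal sodium equivalents) was measured in HepG2 cells, 2,000 per well in MEM plus 10% FBS, plated overnight at 37 C. Readings were taken 1 hr after adding 23 nL compound or DMSO, at 37 C and 5% CO2.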
# [7] = qHTS assay to test for compound auto fluorescence at 460 nm (blue) in HEK293 cells (AID 720678); details: blue autofluorescence 405/460 nm; series mostly up to 91.3 µM
# Summary of the method: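 Intrinsic compound fluorescence is recorded in live HEK293 cultures after overnight incubation at 37C, 5% CO2, using excitation 405 nm and emission 460 nm. Values are referenced to triamterene.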
# [8] = qHTS assay to test for compound auto fluorescence at 590 nm (red) in HEK293 cells (AID 720679); details: red autofluorescence 540/590 nm; series mostly up to 91.3 µM
# Summary of the method: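 Red autofluorescence, HEK293 cells: 2,000 cells/well; attach 4-5 hr 37C; add 23 nL cpd or DMSO; incubate o/n 37C 5% CO2; read Ex540/Em590; Rose Bengal sodium reference.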
# [9] = qHTS assay to test for compound auto fluorescence at 535 nm (green) in HEK293 cells (AID 720680); details: green autofluorescence 485/535 nm; series mostly up to 91.3 µM
# [10] = qHTS assay to test for compound auto fluorescence at 460 nm (blue) in HEK293 cell free culture (AID 720681); details: cell-free medium, autofluorescence 405/460 nm (blue); series mostly up to 91.3 µM
# Summary of the method: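 Blue fluorescence (Ex 405/Em 460 nm, triamterene-equivalent) was read immediately after pin transfer of compound or DMSO into medium (DMEM, 10% FBS) without cells.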
# [11] = qHTS assay to test for compound auto fluorescence at 535 nm (green) in HEK293 cell free culture (AID 720682); details: cell-free medium, green autofluorescence 485/535 nm, hits give high values; series mostly up to 91.3 µM
# Summary of the method: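 No cells present: wells hold DMEM supplemented with 10% FBS, into which compound or vehicle is pinned. Green emission is then recorded (485 nm excitation, 535 nm emission) and scaled to fluorescein.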
# [12] = qHTS assay to test for compound auto fluorescence at 590 nm (red) in HEK293 cell free culture (AID 720683); details: cell-free medium autofluorescence, Ex540/Em590 red; series mostly up to 91.3 µM
# Summary of the method: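 Red-channel autofluorescence of compounds in culture medium (DMEM, 10% FBS), no cells, measured at 540/590 nm. Rose Bengal sodium is the reference fluorophore for equivalence.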
# [13] = qHTS assay to test for compound auto fluorescence at 590 nm (red) in HepG2 cell free culture (AID 720684); details: cell-free medium autofluorescence, red 540/590 nm; series mostly up to 91.3 µM
# Summary of the method: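 Steps: dispense MEM/10% FBS medium, no cells; pin compound or DMSO vehicle; read red channel, Ex/Em 540/590 nm. Output given as Rose Bengal sodium equivalents.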
# [14] = qHTS assay to test for compound auto fluorescence at 460 nm (blue) in HepG2 cell free culture (AID 720685); details: Cell-free culture medium, blue autofluorescence 405/460 nm; series mostly up to 91.3 µM
# Summary of the method: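 Compound (23 nL) or DMSO pinned into cell-free MEM with 10% FBS; blue fluorescence read at 405/460 nm excitation/emission, expressed as auto-fluorescence equivalency to triamterene.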
# [15] = qHTS assay to test for compound auto fluorescence at 535 nm (green) in HepG2 cell free culture (AID 720686); details: Cell-free medium, green autofluorescence 485/535 nm; series mostly up to 91.3 µM
# [16] = qHTS assay to test for compound auto fluorescence at 460 nm (blue) in HepG2 cells (AID 720687); details: autofluorescence 405/460 nm, 1 h; series mostly up to 91.3 µM
# Summary of the method: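 Blue-channel autofluorescence (Ex/Em 405/460 nm, triamterene-equivalent) was measured after 1 hr compound exposure at 37 C, 5% CO2. Cells were HepG2, plated overnight at 37 C in MEM plus 10% FBS.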
# [17] = qHTS assay to test for compound auto fluorescence at 535 nm (green) in HepG2 cells (AID 720675); details: green autofluorescence 485/535 nm, 1 h; series mostly up to 91.3 µM
# [18] = target: Glucocorticoid receptor (Homo sapiens) (UniProt P04150); test: qHTS assay to identify small molecule agonists of the glucocorticoid receptor (GR) signaling pathway (AID 720691; active = well fitted activation curve with a large enough effect in the signal ratio in the repeat runs, not every such curve was filed as active; the % refers to the signal ratio); details: GR-bla HeLa, beta-lactamase reporter ratio, 18 h; activation: at 62.4 µM (top of the series)
# Summary of the method: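 Agonist mode in a HeLa line carrying a GRE-controlled beta-lactamase reporter. Compounds act for 18 h at 37 C before a 2 h room-temperature FRET substrate step and fluorescence reading.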
# [19] = target: Glucocorticoid receptor (Homo sapiens) (UniProt P04150); test: qHTS assay to identify small molecule antagonists of the glucocorticoid receptor (GR) signaling pathway (AID 720692; active = well fitted inhibition curve with a large enough effect in the signal ratio in the repeat runs, not every such curve was filed as active; the % refers to the signal ratio; also: potency is read from the fitted curve at half-maximal effect); details: GR-bla HeLa, beta-lactamase FRET ratio, dexamethasone-stimulated, 18 h; series mostly up to 58.5 µM
# Summary of the method: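 Cells plated, rested 4 h at 37 C/5% CO2; compounds in DMSO pin-transferred; dexamethasone added to 5 nM final; 18 h at 37 C; B/G FRET substrate added, 2 h room temperature; fluorescence measured.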
# Glucocorticoid receptor (Homo sapiens), sequence (P04150 whole entry, looked up): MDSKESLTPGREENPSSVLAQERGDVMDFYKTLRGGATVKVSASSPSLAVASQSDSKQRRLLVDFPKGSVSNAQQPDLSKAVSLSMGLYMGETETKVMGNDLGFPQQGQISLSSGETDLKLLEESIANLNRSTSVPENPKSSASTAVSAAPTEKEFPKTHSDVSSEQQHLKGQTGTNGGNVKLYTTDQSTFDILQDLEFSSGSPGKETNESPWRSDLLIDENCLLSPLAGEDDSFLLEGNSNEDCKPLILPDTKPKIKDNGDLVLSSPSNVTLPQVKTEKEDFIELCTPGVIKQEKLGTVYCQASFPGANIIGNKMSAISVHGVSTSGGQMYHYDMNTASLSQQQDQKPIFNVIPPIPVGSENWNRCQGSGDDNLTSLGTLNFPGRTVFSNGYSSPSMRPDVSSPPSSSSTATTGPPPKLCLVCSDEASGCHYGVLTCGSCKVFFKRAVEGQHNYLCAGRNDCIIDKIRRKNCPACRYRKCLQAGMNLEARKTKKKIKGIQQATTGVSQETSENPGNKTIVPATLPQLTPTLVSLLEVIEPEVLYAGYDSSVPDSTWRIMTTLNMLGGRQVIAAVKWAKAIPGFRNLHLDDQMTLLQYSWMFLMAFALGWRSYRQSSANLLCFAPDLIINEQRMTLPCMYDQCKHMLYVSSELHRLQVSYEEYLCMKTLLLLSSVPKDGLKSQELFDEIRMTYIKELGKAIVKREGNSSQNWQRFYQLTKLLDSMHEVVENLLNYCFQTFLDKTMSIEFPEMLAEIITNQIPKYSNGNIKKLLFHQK
smiles,measurement,setting,value
CC(C)C(Nc1ccc(C(F)(F)F)cc1Cl)C(=O)OC(C#N)c1cccc(Oc2ccccc2)c1 (configuration not stated),Potency,[1],inactive
same,Potency,[2],inactive
same,Potency,[3],inactive
same,Potency,[4],inactive
same,Potency,[5],49 µM (active)
same,outcome,[6],inactive
same,Potency,[7],inactive
same,outcome,[8],inactive
same,outcome,[9],inactive
same,Potency,[10],inactive
same,outcome,[11],inactive
same,outcome,[12],inactive
same,outcome,[13],inactive
same,Potency,[14],inactive
same,Potency,[15],inactive
same,Potency,[16],inactive
CC1(C)[C@H](/C=C2\CCSC2=O)[C@@H]1C(=O)OCc1coc(Cc2ccccc2)c1,Potency,[1],inactive
same,Potency,[2],inactive
same,Potency,[3],inactive
same,Potency,[4],9.69 µM (active)
same,Potency,[5],21.7 µM (active)
same,outcome,[6],inactive
same,Potency,[17],inactive
same,Potency,[7],inactive
same,outcome,[8],inactive
same,outcome,[9],inactive
same,Potency,[10],inactive
same,outcome,[11],inactive
same,outcome,[13],inactive
same,Potency,[14],inactive
same,Potency,[15],inactive
same,Potency,[16],inactive
same,Potency,[18],inactive
ClC1(Cl)C2(Cl)C3(Cl)C4(Cl)C(Cl)(Cl)C5(Cl)C3(Cl)C1(Cl)C5(Cl)C24Cl (configuration not stated),Potency,[1],inactive
same,Potency,[2],inactive
same,Potency,[3],inactive
same,Potency,[4],inactive
same,outcome,[6],inactive
same,Potency,[7],inactive
same,outcome,[8],inactive
same,outcome,[9],inactive
same,outcome,[11],inactive
same,outcome,[12],inactive
same,outcome,[13],inactive
same,Potency,[14],inactive
same,Potency,[15],inactive
same,Potency,[16],inactive
same,Potency,[18],inactive
CN1C(=O)[C@@H](NC(=O)c2cc3ccccc3[nH]2)N=C(c2ccccc2)c2ccccc21,Potency,[1],11.9 µM (active)
same,Potency,[2],inactive
same,Potency,[3],inactive
same,Potency,[4],inactive
same,Potency,[5],10.6 µM (active)
same,outcome,[6],inactive
same,Potency,[7],inactive
same,outcome,[8],inactive
same,outcome,[9],inactive
same,Potency,[10],inactive
same,outcome,[11],inactive
same,outcome,[12],inactive
same,outcome,[13],inactive
same,Potency,[14],inactive
same,Potency,[15],inactive
same,Potency,[16],inactive
COc1c2c(cc3c1OCO3)CCN(C)C2,Potency,[1],inactive
same,Potency,[2],inactive
same,Potency,[3],inactive
same,Potency,[4],inactive
same,"fluorescence, relative to Rose Bengal",[6],0.142% [at 18.6 µM]
same,"fluorescence, % of fluorescein control",[17],-0.0459% [at 18.6 µM]
same,"fluorescence, % of triamterene",[7],0.0083% [at 18.6 µM]
same,"fluorescence, % of fluorescent control",[8],-0.0835% [at 18.6 µM]
same,"fluorescence, % of fluorescein",[9],-0.0183% [at 18.6 µM]
same,"fluorescence, % of fluorescent control",[10],0.395% [at 18.6 µM]
same,activity change,[11],-0.0284% [at 18.6 µM]
same,"fluorescence, % of fluorescent control",[12],0.174% [at 18.6 µM]
same,"fluorescence, % of Rose Bengal",[13],-0.194% [at 18.6 µM]
same,"fluorescence, % of fluorescent control",[14],-0.0127% [at 18.6 µM]
same,"fluorescence, % of fluorescein control",[15],-0.0107% [at 18.6 µM]
same,"fluorescence, % of fluorescent control",[16],-0.0807% [at 18.6 µM]
same,Potency,[18],inactive
same,Potency,[19],inactive
Clc1ccc(C(c2ccc(Cl)cc2)C(Cl)Cl)cc1,Potency,[1],inactive
same,Potency,[2],62.1 µM (active) and 61.1 µM (active)
same,Potency,[3],inactive
same,Potency,[4],inactive
same,Potency,[5],9.85 µM (active) and 9.69 µM (active)
same,outcome,[6],inactive
same,Potency,[17],inactive
same,Potency,[7],inactive
same,outcome,[8],inactive
same,outcome,[9],inactive
same,Potency,[10],inactive
same,outcome,[11],inactive
same,outcome,[13],inactive
same,Potency,[14],inactive
same,Potency,[15],inactive
same,Potency,[16],inactive
same,Potency,[18],inactive
same,Potency,[19],24.9 µM (active)
Cc1c([N+](=O)[O-])c(C)c([N+](=O)[O-])c(C(C)(C)C)c1[N+](=O)[O-],Potency,[1],inactive
same,Potency,[2],inactive
same,Potency,[3],inactive
same,Potency,[4],inactive
same,Potency,[5],15.4 µM (active)
same,outcome,[6],inactive
same,Potency,[17],inactive
same,Potency,[7],inactive
same,outcome,[9],inactive
same,Potency,[10],inactive
same,outcome,[11],inactive
same,outcome,[12],inactive
same,outcome,[13],inactive
same,Potency,[14],inactive
same,Potency,[15],inactive
same,Potency,[16],inactive
same,Potency,[18],inactive
